# According to publication PMC4336329 (PLoS ONE, 2015):
# In all, about 310,000 compounds went through this assay and about 2,200 (0.71%) showed an effect of 50% or more. The effect is printed as a negative number. Many of the other results were omitted from the sample, so strong results are more common in it than they were.
# Biological target: human ether-à-go-go-related gene (hERG) potassium channel (human, UniProt Q12809)
# Test: primary screen, population patch clamp on CHO cells stably expressing hERG; higher = less effect of the substance
# Chain of human ether-à-go-go-related gene (hERG) potassium channel (Q12809 whole entry, looked up): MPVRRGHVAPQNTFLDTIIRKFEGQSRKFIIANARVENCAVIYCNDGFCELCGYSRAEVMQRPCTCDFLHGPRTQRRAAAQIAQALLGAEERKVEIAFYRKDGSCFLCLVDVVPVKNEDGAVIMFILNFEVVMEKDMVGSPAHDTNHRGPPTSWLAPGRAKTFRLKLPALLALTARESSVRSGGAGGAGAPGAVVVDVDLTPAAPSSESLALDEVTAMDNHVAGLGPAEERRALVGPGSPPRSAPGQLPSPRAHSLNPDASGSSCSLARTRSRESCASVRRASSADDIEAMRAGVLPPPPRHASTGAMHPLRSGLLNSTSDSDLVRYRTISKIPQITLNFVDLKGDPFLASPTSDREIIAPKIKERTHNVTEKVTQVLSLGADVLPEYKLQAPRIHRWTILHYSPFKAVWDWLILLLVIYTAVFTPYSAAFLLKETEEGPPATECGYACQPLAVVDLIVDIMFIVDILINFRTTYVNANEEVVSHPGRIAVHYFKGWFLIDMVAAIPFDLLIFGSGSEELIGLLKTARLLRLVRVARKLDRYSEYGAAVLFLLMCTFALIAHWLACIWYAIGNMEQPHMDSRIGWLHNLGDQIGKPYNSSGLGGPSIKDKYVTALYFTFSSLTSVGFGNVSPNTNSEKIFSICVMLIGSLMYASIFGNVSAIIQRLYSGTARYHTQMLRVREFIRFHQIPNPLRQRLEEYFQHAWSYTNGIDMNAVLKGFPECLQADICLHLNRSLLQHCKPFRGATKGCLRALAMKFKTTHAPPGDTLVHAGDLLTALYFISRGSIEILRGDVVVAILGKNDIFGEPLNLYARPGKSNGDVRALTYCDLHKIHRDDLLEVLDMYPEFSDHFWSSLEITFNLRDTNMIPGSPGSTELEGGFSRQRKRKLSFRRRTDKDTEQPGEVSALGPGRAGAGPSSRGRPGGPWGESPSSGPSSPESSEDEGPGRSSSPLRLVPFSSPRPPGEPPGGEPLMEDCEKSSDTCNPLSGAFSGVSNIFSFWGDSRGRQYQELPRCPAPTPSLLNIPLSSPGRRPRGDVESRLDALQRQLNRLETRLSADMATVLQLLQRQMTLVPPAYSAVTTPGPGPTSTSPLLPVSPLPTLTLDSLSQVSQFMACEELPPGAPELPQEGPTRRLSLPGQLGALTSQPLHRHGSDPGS
row,SMILES,"hERG current change (%, negative = inhibition) at 1uM"
1,O=C(Nc1ccccc1SCC1CSc2nc3ccccc3c(=O)n21)c1ccccc1Cl (centres unmarked),-53.2%
2,O=C1CCN(Cc2ccccc2)CCN1[C@H](CSc1ccccc1)c1ccccc1,2.25%
3,Oc1ccc2ccccc2c1Br,12.1%
4,CC(C)C(=O)N1CCN(c2nc(-c3ccc(Cl)cc3)cs2)CC1,-69.6%
5,CCCNc1cc(C)oc(=O)c1C(=O)CC,18.4%
6,COCC(=O)N(Cc1cc2cc(C)ccc2[nH]c1=O)c1ccc(C)c(C)c1,16.4%
7,CCCCCOc1ccc(/C=C/c2c([N+](=O)[O-])c(=O)n(C)c(=O)n2C)cc1,12.2%
8,Cc1ccc([N+](=O)[O-])c(OCCN2CCC(Cc3ccccc3)CC2)c1.O=C(O)C(=O)O,-25.9%
9,CCOCCCn1c(=NC(C)=O)c(C(=O)OCC)cc2c(=O)n3ccccc3nc21,-4.7%
10,Cc1ccc(C(=O)N/C(=C\c2cccs2)C(=O)N2CCOCC2)cc1C,1.26%
11,CCN1CCCC1CN(Cc1cc2ccc(C)cc2[nH]c1=O)C(=S)Nc1cccc(OC)c1 (centres unmarked),-44%
12,Nc1[nH]c(=O)nc(Nc2ccccc2)c1N=O,8.79%
13,O=C(O)CN1C(=O)/C(=C/c2ccsc2)SC1=S,12%
14,Cl.Fc1ccc(C(OCCN2CCCC2)c2ccc(Br)cc2)cc1 (centres unmarked),-66%
15,O=C(O)C1=C[C@H](C2CC2)C[C@H](OCCCCO)O1,12.3%
16,Cl.Nc1ccc(N2CCN(CCCCN3C(=O)C4CCCN4C3=O)CC2)cc1.O (centres unmarked),18.3%
17,N=c1c2c(-c3ccccc3)c(-c3ccccc3)oc2ncn1CCCN1CCOCC1,-84.5%
18,COCCCNC(=S)N1CCN(c2ccc([N+](=O)[O-])cc2)CC1,-64.8%
19,COc1ccc(CN2CCN(Cc3ccon3)CC2CCO)c(C)c1C (centres unmarked),2.93%
20,COc1ccc(C(=O)N/N=C/c2ccc(OC)c(CN3CCc4cc(OC)c(OC)cc4C3C)c2)cc1 (centres unmarked),-85.1%
21,CC(Cc1ccccc1Sc1ccccc1)N(C)C.O=C(O)/C=C\C(=O)O (centres unmarked),-60.6%
22,Cc1occc1C(=O)N1CCN(c2ccc([N+](=O)[O-])cc2)CC1,-45.8%
23,COc1ccccc1CCC(=O)Nc1nc2ccccc2[nH]1,18.7%

row,SMILES,"hERG current change (%, negative = inhibition) at 1uM"
1,Cc1ccc(NC(=O)C(C)Sc2nnc(-c3cccnc3)n2-c2ccccc2)cc1 (centres unmarked),-86.2%
2,Cc1cccc(NS(=O)(=O)c2cccc([N+](=O)[O-])c2)n1,13.7%
3,COc1ccccc1N1CCN(Cc2ccc(F)cc2)CC1,6.42%
4,Cc1ccc(OCC(O)CN2CCN(Cc3ccc4c(c3)OCO4)CC2)cc1C.Cl (centres unmarked),5.88%
5,COc1ccc(CCNC(=O)C2CCN(C(=O)c3ccc(OC)c(OC)c3)CC2)cc1,13.3%
6,CCCCn1c(=O)c(-c2ccccc2)c(O)c2ccccc21,16.3%
7,COc1ccc(NC(=O)CSc2nnc(-c3ccoc3C)n2CCc2ccccc2)cc1,1.36%
8,CCOC(=O)C1(CCCc2ccccc2)CCN(Cc2cnc(C)s2)CC1,-44.7%
9,C=C(C)CSc1nc(N)c2c(C)c(C)sc2n1,10.3%
10,Cl.O=C(NCCN1CCCC1)c1cccc(Cl)c1,-13.1%
11,Cc1csc(NC(=O)CSc2nnc(CCNC(=O)c3ccc(Cl)c(Cl)c3)n2C)n1,2.76%
12,C/C(=N\NC(=O)CN1CCN(Cc2ccc(C)cc2)CC1)c1ccncc1,-77.9%
13,O=C(CN1CCOCC1)NCC(=O)Nc1ccc(Br)cc1C(=O)c1ccccc1,-20%
14,O=C(CSc1nc(O)cc(=O)[nH]1)Nc1ccc2c(c1)CCC2,18.4%
15,COc1cc2nc(CN3CCOCC3)n(CC(=O)NCC(F)(F)F)c(=O)c2cc1OC,11.5%
16,CC1(C)CC(NC(=O)c2ccc(-c3ccc([N+](=O)[O-])cc3)o2)CC(C)(C)N1,-3.5%
17,COc1ccc(C)cc1S(=O)(=O)NCC(c1ccc2c(c1)OCO2)N1CCOCC1 (centres unmarked),5.86%
18,O=C1CC2(CCN(C(=O)COc3ccc(F)cc3)CC2)Oc2ccccc21,-17%
19,CCOc1cccc2sc(N(CCCN(C)C)C(=O)c3ccc(S(=O)(=O)N(C)Cc4ccccc4)cc3)nc12.Cl,-1.82%
20,CCCCn1c(N)c(N(CCC(C)C)C(=O)c2ccc(C)c(S(=O)(=O)N3CCOCC3)c2)c(=O)[nH]c1=O,5.89%
21,COc1ccc(C(=O)CN2C3=NCCCN3c3ccccc32)cc1OC,-6.85%
22,CCN(CC)CC(=O)NN=C(c1ccccc1)c1ccccc1,-78.2%
23,O=C(CCN1CCCCC1)c1ccc2c(c1)OCO2,10.3%

row,SMILES,"hERG current change (%, negative = inhibition) at 1uM"
1,O=c1[nH]ncn1-c1ccccc1C(F)(F)F,10.3%
2,O=C1CC(N2CCN(C/C=C/c3ccccc3)CC2)C(=O)N1Cc1ccc(N2CCCC2=O)cc1 (centres unmarked),-13%
3,O=C(COC(=O)C1CCCCC1)Nc1ccccc1OC(F)F,12.3%
4,CCn1c2ccccc2c2cc(NC(=O)CSc3nnnn3-c3ccccc3)ccc21,9.35%
5,CCC(=O)N1CCN(c2ccc(Cl)cc2NC(=O)c2ccc([N+](=O)[O-])o2)CC1,0.198%
6,COC(=O)c1ccc(-c2nc(CN3CCCN(C(=O)c4ccco4)CC3)c(C)o2)cc1,-15%
7,CCC(CC)C(=O)Nc1ccc(C)c(O)c1,5.34%
8,Cc1ccc(-c2cc(C(=O)N3CCCCCC3)no2)cc1,10%
9,CC(CCc1ccc(O)cc1)NCc1ccc(Cl)cc1Cl (centres unmarked),-10.9%
10,O=C(CCC1CCCCC1)NCCN1C2=NC[C@H](Cc3ccc(O)cc3)N2C[C@H]1Cc1ccc(O)cc1,12.5%
11,O=C(CSc1nnc(-c2ccccc2)n1-c1ccccc1)NCc1ccco1,7.59%
12,CN(C(=O)c1cccs1)c1ccc(OCC(=O)N2CCC(C(N)=O)CC2)cc1,25.6%
13,Cc1cc(=O)[nH]c(/N=C(\N)Nc2ccc(SC(F)F)cc2)n1,1.96%
14,CN1CCN(CC(=O)Nc2ccc([N+](=O)[O-])cc2C(=O)c2ccccc2)CC1,-91.5%
15,C=CCNC(=S)N1CCN(c2ccc([N+](=O)[O-])cc2)CC1,-52.1%
16,O=C(O)c1cc(-c2ccc(N3CCOCC3)cc2)nn1-c1ccc(F)cc1F,12.7%
17,Cc1cc(Br)ccc1NC(=O)CN1C(=O)C2CC=CCC2C1=O (centres unmarked),2.16%
18,CS(=O)(=O)N1CCc2cc(-c3csc(NC(=O)Cc4cccs4)n3)ccc21,-5%
19,O=C(N/N=C/c1ccccc1)C1CCCN1C(=O)c1cc([N+](=O)[O-])cc([N+](=O)[O-])c1 (centres unmarked),12.4%
20,CC(c1ccncn1)N(C)C(=O)c1ccc2oc(Cc3ccccc3)nc2c1 (centres unmarked),9.8%
21,Fc1ccc(Cn2nnc(-c3ccc(Cl)cc3)n2)cc1,11.5%
22,O=C(c1ccco1)N1C(=O)c2cccc3c(S(=O)(=O)N4CCCC4)ccc1c23,6.3%
23,O=C(COC(=O)Cc1c(F)cccc1Cl)NCCC1=CCCCC1,7.46%

row,SMILES,"hERG current change (%, negative = inhibition) at 1uM"
1,Cl.Nc1nc(N2CCCCC2)nc2ccccc12,-15.9%
2,Cn1cccc1/C=N/N1CCN(c2ccccc2)CC1,18.1%
3,COc1cc(OC)c2ccc(=O)oc2c1C(CCN1CCCC1)c1ccc2c(c1)OCO2 (centres unmarked),-7.33%
4,CC(C)N(Cc1nc(-c2ccc(Cl)cc2)no1)C(=O)CN(C)S(=O)(=O)c1ccc(Cl)cc1,-5.47%
5,CCCCOc1c(Cl)cc(C(=O)N(C)CC(=O)Nc2ccc(N3CCOCC3)cc2)cc1OCC,9.76%
6,CCN1CCC(=NNC(=O)CC23CC4CC(CC(C4)C2)C3)CC1,11.5%
7,OCC1(CCOc2ccccc2)CCN(Cc2ccc3c(c2)OCCO3)CC1,-31.2%
8,Cc1ccc(N2CCN(C(=S)Nc3ccc(Cl)cc3)CC2)cc1,13.4%
9,Cc1ccc(-n2c(SCC(=O)NCC3CCCO3)nc3c(c2=O)SCC3)cc1 (centres unmarked),2.53%
10,CCNc1nc(SCC(=O)OC)nc(N(C)C)n1,-1.18%
11,COc1cccc(NC(=S)N(CCCN2CCOCC2)C(C)c2cc3ccccc3o2)c1 (centres unmarked),10.6%
12,CCOC(=O)C1CCCN(Cc2nc(N)nc(Nc3ccc(OC)cc3)n2)C1 (centres unmarked),-67.8%
13,Cc1ccc(NC(=O)N2CCN(C/C=C/c3ccccc3)CC2)cc1,-10.7%
14,CN1C(=O)C2(C(C#N)=C(N)Oc3c2oc(CO)cc3=O)c2ccccc21 (centres unmarked),12%
15,COc1ccc(-c2[nH]ncc2CN2CCC(c3ccncc3)CC2)cc1F,-51.4%
16,CCCCN(CC)CCNC(=O)c1cn(-c2ccc(Cl)cc2)c(=O)c2ccccc12,-81.6%
17,Cc1cc(C=C2C(=O)NC(=O)NC2=O)c(C)n1-c1ccc2c(c1)OCO2,13.5%
18,Cc1ccc(-n2c(-c3ccc(Br)cc3)c[n+]3c2CCc2ccc4cccnc4c2-3)cc1.[Br-],-86.6%
19,COc1cc(/C=C2/SC(=S)N(CC(=O)O)C2=O)ccc1OC(=O)c1ccco1,7.62%
20,O=C(c1sc2cccc(F)c2c1Cl)N1CCN(c2ncccn2)CC1,-65.4%
